Some of the results follow. How many sequences the whole screen found active is unknown.
B1: HC1691 (peptide)
chain: CAMDECSQHLAGNASASA
B2: HC2335 (peptide)
chain: CAEHPCHRPSAGNASASA
B3: HC566 (peptide)
chain: CADTEVAASCAGNASASA
B4: FS-2554 (peptide)
chain: CARGKRAITDAGNASASA
B5: FS-2922 (peptide)
chain: CARFGRGFTVAGNASASA
B6: HC907 (peptide)
chain: CARGKPGIYRAGNASASA
B7: FS-2014 (peptide)
chain: CARGGRDHGDAGNASASA
B8: FS-3249 (peptide)
chain: CARGKRATTVAGNASASA
B9: FS-1710 (peptide)
chain: CARGMRALGVAGNASASA
B10: HC202 (peptide)
chain: CAWPLYGNEGAGNASASA
B11: HC148 (peptide)
chain: CAEVVTMTWVAGNASASA
B12: HC502 (peptide)
chain: CAPALSTGLIAGNASASA
B13: FS-2331 (peptide)
chain: CARFDRFILTAGNASASA
B14: FS-2070 (peptide)
chain: CARRKRTAVTAGNASASA
B15: FS-2231 (peptide)
chain: CARRKRYALTAGNASASA
B16: FS-2730 (peptide)
chain: CARNKRYALTAGNASASA
B17: HC1056 (peptide)
chain: CAMAFTAAVTAGNASASA
B18: HC2242 (peptide)
chain: CAEVVTSTQVAGNASASA
B19: HC1746 (peptide)
chain: CAMEECSQMLAGNASASA
B20: HC156 (peptide)
chain: CAEVVTTTWVAGNASASA
B21: FS-1341 (peptide)
chain: CAIERRKKRSAGNASASA
B22: FS-879 (peptide)
chain: CATEKRKKRSAGNASASA
B23: FS-716 (peptide)
chain: CASCLRHKRSAGNASASA
B24: FS-1474 (peptide)
chain: CAQESQKKRSAGNASASA
B25: FS-667 (peptide)
chain: CAINFRDKRSAGNASASA
B26: HC252 (peptide)
chain: CASCLTVPASAGNASASA
B27: HC1734 (peptide)
chain: CAMEECSKHLAGNASASA
B28: HC104 (peptide)
chain: CAVVCCLMSYAGNASASA

Biological target: furin, P09958
Sequence (P09958 whole entry): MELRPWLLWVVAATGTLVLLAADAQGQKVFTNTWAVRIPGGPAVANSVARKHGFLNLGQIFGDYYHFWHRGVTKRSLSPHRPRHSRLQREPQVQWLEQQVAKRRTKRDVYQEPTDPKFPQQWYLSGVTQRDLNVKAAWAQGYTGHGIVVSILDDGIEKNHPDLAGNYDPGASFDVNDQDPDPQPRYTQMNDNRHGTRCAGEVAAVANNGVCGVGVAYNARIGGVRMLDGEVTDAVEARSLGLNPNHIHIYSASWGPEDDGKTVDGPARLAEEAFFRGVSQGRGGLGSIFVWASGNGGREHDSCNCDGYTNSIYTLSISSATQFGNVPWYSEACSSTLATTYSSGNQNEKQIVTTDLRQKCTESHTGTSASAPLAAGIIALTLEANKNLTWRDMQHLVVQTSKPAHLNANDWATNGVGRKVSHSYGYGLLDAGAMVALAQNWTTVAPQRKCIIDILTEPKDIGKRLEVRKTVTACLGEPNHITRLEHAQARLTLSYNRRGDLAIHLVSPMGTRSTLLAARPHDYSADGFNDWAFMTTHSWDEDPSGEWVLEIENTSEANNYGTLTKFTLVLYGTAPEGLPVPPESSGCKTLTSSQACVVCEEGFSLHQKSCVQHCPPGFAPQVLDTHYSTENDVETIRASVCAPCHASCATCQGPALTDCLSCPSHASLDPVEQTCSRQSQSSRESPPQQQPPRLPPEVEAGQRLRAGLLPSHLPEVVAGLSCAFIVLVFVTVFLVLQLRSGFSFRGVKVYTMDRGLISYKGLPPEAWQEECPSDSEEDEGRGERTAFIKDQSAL
Assay: furin cleavage Z-score vs untreated control; higher = more cleavage, active = 3.5 or more, inactive = 1 or less, 8 variable residues between constant flanks
In short: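 Abundance of DNA freed from bead-bound 8-mer peptide–cDNA fusions by purified furin was measured as sequencing read counts after PCR adapter tagging. Cutting ran 7.5, 15 or 30 min in 0.01 ml of 50 mM HEPES pH 7.5 with CaCl2 and NaCl at 1:10 enzyme:substrate. The cleavage Z-score expresses these log counts against furin-free reactions after lowess adjustment and median absolute deviation scaling.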

| Sequence | furin cleavage Z-score (7.5 min) | furin cleavage Z-score (15 min) | furin cleavage Z-score (30 min) |
| --- | --- | --- | --- |
| B1 | -1.05 (inactive) | -0.767 (inactive) | -1.23 (inactive) |
| B2 | 0.592 (inactive) | 0.873 (inactive) | -0.909 (inactive) |
| B3 | 0.247 (inactive) | 0.504 (inactive) | -0.572 (inactive) |
| B4 | 9.38 (active) | 10.5 (active) | 9.27 (active) |
| B5 | 0.116 (inactive) | 0.0326 (inactive) | 0.349 (inactive) |
| B6 | 0.0246 (inactive) | 1.3 | 0.963 (inactive) |
| B7 | -0.697 (inactive) | -0.0412 (inactive) | -1.45 (inactive) |
| B8 | 8.17 (active) | 9.95 (active) | 8.35 (active) |
| B9 | -0.000681 (inactive) | 0.448 (inactive) | 0.128 (inactive) |
| B10 | 0.645 (inactive) | -0.347 (inactive) | 0.229 (inactive) |
| B11 | 0.302 (inactive) | 0.42 (inactive) | 1.21 |
| B12 | 1.72 | 1.24 | -0.0208 (inactive) |
| B13 | -0.835 (inactive) | 0.56 (inactive) | 1.87 |
| B14 | 8.61 (active) | 9.73 (active) | 8.8 (active) |
| B15 | 5.6 (active) | 9.1 (active) | 7.92 (active) |
| B16 | 4.76 (active) | 6.64 (active) | 8.66 (active) |
| B17 | 0.143 (inactive) | -0.123 (inactive) | 0.0661 (inactive) |
| B18 | 0.0534 (inactive) | -0.769 (inactive) | -0.513 (inactive) |
| B19 | 0.461 (inactive) | -0.78 (inactive) | 0.807 (inactive) |
| B20 | 0.967 (inactive) | 0.111 (inactive) | 0.291 (inactive) |
| B21 | 11.5 (active) | 11.5 (active) | 10.3 (active) |
| B22 | 10.8 (active) | 10.5 (active) | 9.01 (active) |
| B23 | 4.23 (active) | 3.94 (active) | 4 (active) |
| B24 | -0.591 (inactive) | -0.0857 (inactive) | 0.142 (inactive) |
| B25 | 10.5 (active) | 11.5 (active) | 8.52 (active) |
| B26 | -0.0568 (inactive) | -0.538 (inactive) | -1.9 (inactive) |
| B27 | 0.481 (inactive) | 1.71 | -0.626 (inactive) |
| B28 | -0.57 (inactive) | -0.101 (inactive) | -0.447 (inactive) |
